According to PubChem BioAssay:

Molecular target: Torsin-1A (Homo sapiens) (UniProt O14656)
Assay: torsin A mutant lysate binding on microarrays – cell lysate, small-molecule microarray, COS7 lysate, 635/667 nm fluorescence, primary screen (AID 1150);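 also: score pools 667 nm emission and signal to noise measuring lysate protein binding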
Conditions: COS7 hTOR1A mutant lysate, 635 nm fluorescence, higher = more signal

Chain of Torsin-1A (Homo sapiens) (O14656 whole entry, looked up): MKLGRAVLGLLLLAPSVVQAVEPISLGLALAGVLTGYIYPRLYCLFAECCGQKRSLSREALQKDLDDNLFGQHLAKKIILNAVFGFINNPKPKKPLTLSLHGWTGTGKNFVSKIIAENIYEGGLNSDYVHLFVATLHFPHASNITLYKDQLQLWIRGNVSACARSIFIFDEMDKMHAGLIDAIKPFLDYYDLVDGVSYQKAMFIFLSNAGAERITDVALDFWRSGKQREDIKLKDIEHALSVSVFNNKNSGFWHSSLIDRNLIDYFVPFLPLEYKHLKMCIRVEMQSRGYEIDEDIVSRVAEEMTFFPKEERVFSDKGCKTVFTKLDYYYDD

Compared with `CN1C2C=C(c3ccc(CO)cc3)C(C3C(=O)N(C(N)=O)C(=O)C32)C1C1CC1` (stereo not given), `CC(C)C[C@@H]1NC(=O)[C@@H]2C[C@H](C(=O)NCCCCCNC(=O)CS)[C@H](c3ccc(O)cc3)N2C1=O` is higher in composite z-score: 0.0517 for the first, 2.08 for the second.

Going from `COc1cc(Cc2cc3c(c(CCc4ccccc4)n2)[Si](C(C)C)(C(C)C)O[C@H]3c2ccccc2)cc(OC)c1OC` to `COc1ccc(CCNC(=O)[C@@H]2c3ccccc3C(=O)N(Cc3cc(F)cc(C(F)(F)F)c3)[C@H]2c2ccc(CO)cc2)cc1`, the composite z-score rises from -0.0236 to 0.478.

First: C=CCOC(=O)[C@H]1[C@@H]2C(=O)O[C@@H](c3ccccc3)[C@@H](c3ccccc3)N2[C@@H](c2ccc(OCCOC(=O)[C@@H]3C[C@@H]4C(=O)N[C@@H](Cc5ccccc5)C(=O)N4[C@@H]3c3ccc(O)cc3)cc2)[C@]12C(=O)Nc1ccc(I)cc12
Second: C=CCNC(=O)[C@@H]1[C@H]2C(=O)O[C@H](c3ccccc3)[C@H](c3ccccc3)N2[C@H](c2ccc(OCCO)cc2)[C@@]12C(=O)N(C(=O)OCCOC)c1ccccc12
The composite z-score of the first is lower: 0.237 for the first, 0.281 for the second.

Compared with `CCOC(=O)C1=CC[C@@H](c2ccccc2)N(S(=O)(=O)c2ccc(C)cc2)[C@@H]1C#N`, `C=CC[C@]1(C(N)=O)N=C(c2ccc(OCCCO)cc2)O[C@H]1c1ccccc1N=[N+]=[N-]` is higher in composite z-score: 0.291 for the first, 1.62 for the second.

Compared with `CCCCC(=C=CC[C@@H](O)c1ccccc1OCCO)C[C@@H](O)c1ccccn1`, `O=C1O[C@@H](c2ccccc2)[C@@H](c2ccccc2)N2[C@@H](c3ccccc3OCCO)[C@]3(C(=O)Nc4ccc(C#CC5(O)CCCCCC5)cc43)[C@@H](C(=O)N3CCCCCCC3)[C@H]12` is higher in composite z-score: 0.495 for the first, 3.08 for the second.
